Results filed as inconclusive are left out. Activity calls are given as the source filed them. Unless noted, calls come from the whole dose curve; as a rule, active = well fitted curve in the direction sought with a large enough effect in the repeat runs; inconclusive = weak or mixed curves; inactive = no such curve, though single readings can be large; an effect the other way counts as inactive or inconclusive.
How the values were obtained:
[1] = qHTS assay to identify small molecule agonists of the hypoxia (HIF-1) signaling pathway - cell viability counter screen (AID 1224844; calls by dose curve; note: nearly all actives have a fitted effect of over 50% in size)
Summary of the method: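 ME-180 HRE-bla cells, 2,000/well, 0.5% dialyzed FBS; 5 hr settle, 17 hr compound at 37C/5% CO2; CCF4-AM reporter read first, then CellTiter-Glo luminescence after 30 min RT.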

[2] = qHTS assay to identify small molecule agonists of H2AX (AID 1224845; active = well fitted activation curve with a large enough effect in the signal ratio in the repeat runs, not every such curve was filed as active; the % refers to the signal ratio)
Summary of the method: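 Wild-type CHO-K1 cells plated overnight, then exposed 3 hr at 37C to compounds at 15 concentrations (0.76% DMSO). Lysed, then HTRF anti-pH2AX(S139)-cryptate/anti-H2AX-d2 detection after 24 hr at room temperature; emissions 665 and 620 nm.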

[3] = qHTS assay to identify small molecule agonists of the hypoxia (HIF-1) signaling pathway (AID 1224846; active = well fitted activation curve with a large enough effect in the signal ratio in the repeat runs, not every such curve was filed as active; the % refers to the signal ratio)
Summary of the method: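 Cell line: CellSensor HRE-bla ME-180; 2,000 cells/well; 0.5% dialyzed FBS; 5 h preincubation; DMSO compound pin transfer; 17 h, 37C, 5% CO2; CCF4-AM added; bla FRET signal scored for activation.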

[4] = qHTS assay to identify small molecule agonists of H2AX - cell viability counter screen (AID 1224847; calls by dose curve; note: top concentration of the series differs between compounds; nearly all actives have a fitted effect of over 30% in size)
Summary of the method: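 Viability of CHO-K1 (wild type) cells after 3 hr compound exposure was measured by CellTiter-Glo luminescence.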

[5] = qHTS assay to identify small molecule antagonists of the estrogen related receptor (ERR) signaling pathway from Tox21 library (AID 1224848); note: nearly all actives have a fitted effect of over 50% in size
Summary of the method: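 Screening used an ERR reporter line supplied by NTP, exposed for 18 h at 37 C to library compounds delivered in DMSO. Signal was luciferase luminescence developed with ONE-Glo at room temperature for 30 min.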

[6] = qHTS assay to identify small molecule agonists of the estrogen related receptor (ERR) signaling pathway from Tox21 library (AID 1224849; calls by dose curve; note: nearly all actives have a fitted effect of over 15% in size); settings: ERR reporter cell line, ONE-Glo luciferase, 18 h; at 92.4 µM (top of the series) unless noted
Summary of the method: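 ERR cells, 6 h pre-incubation 37 C/5% CO2; cpd in DMSO pinned; 18 h 37 C; ONE-Glo added, 30 min RT; luminescence read. Agonist mode, qHTS.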

[7] = qHTS RealTime-Glo MT Cell Viability Assay in HepG2 cells - 24 hour (AID 1224867); note: nearly all actives have a fitted effect of over 50% in size
Summary of the method: (§1)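 HepG2 suspension premixed with RealTime-Glo reagents is plated at 600 cells per well and left 5 h at 37 C/5% CO2. Compounds in DMSO then go in, and bioluminescence reflecting viable cell number is recorded over 40 h.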

[8] = A CellTox Green Cytotoxicity Assay to monitor cytotoxicity in HEK293 cells - 0 hour (AID 1224869); note: nearly all actives have a fitted effect of over 50% in size
Summary of the method: (§2)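 Nonlytic real-time cytotoxicity: HEK293 + CellTox Green reagent plated, 5 h preincubation, pintool compound addition (23 nL in DMSO), 37 C for 40 h, fluorescence measured at successive time points.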

[9] = qHTS RealTime-Glo MT Cell Viability Assay in HepG2 cells - 40 hour (AID 1224870); note: nearly all actives have a fitted effect of over 50% in size
Summary of the method: (§3)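 HepG2 cells mixed with RealTime-Glo MT reagents (NanoLuc plus cell-permeant prosubstrate) were seeded at 600 cells/well, incubated 5 h at 37 C/5% CO2, then pinned with compounds in DMSO; nonlytic luminescence tracked viability during 40 h treatment.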

[10] = A CellTox Green Cytotoxicity Assay to monitor cytotoxicity in HEK293 cells - 40 hour (AID 1224871); note: nearly all actives have a fitted effect of over 45% in size
Summary of the method: as §2

[11] = qHTS RealTime-Glo MT Cell Viability Assay in HEK293 cells - 16 hour (AID 1224872)
Summary of the method: (§4)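 Reads taken at 0, 8, 16, 24, 32 and 40 h from the same wells. HEK293 cells (600/well) carried RealTime-Glo reagents from seeding, with compound added after a 5 h settle at 37 C.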

[12] = qHTS RealTime-Glo MT Cell Viability Assay in HepG2 cells - 8 hour (AID 1224873); note: nearly all actives have a fitted effect of over 55% in size
Summary of the method: as §3

[13] = qHTS RealTime-Glo MT Cell Viability Assay in HEK293 cells - 40 hour (AID 1224874); settings: RealTime-Glo luminescence; max response: active compounds read low; note: nearly all actives have a fitted effect of over 50% in size
Summary of the method: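 Cells were seeded together with NanoLuc luciferase and a prosubstrate that viable cells reduce to a luciferase substrate. After a 5 h incubation at 37 C/5% CO2, compounds were added and luminescence was measured repeatedly during 40 h of treatment.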

[14] = A CellTox Green Cytotoxicity Assay to monitor cytotoxicity in HEK293 cells - 24 hour (AID 1224875); note: nearly all actives have a fitted effect of over 45% in size
Summary of the method: as §2

[15] = A CellTox Green Cytotoxicity Assay to monitor cytotoxicity in HepG2 cells - 16 hour (AID 1224876); note: nearly all actives have a fitted effect of over 45% in size
Summary of the method: (§5)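 Read-out is fluorescence of a cyanine dye excluded from live cells that stains DNA of dead HepG2 cells, with signal proportional to cytotoxicity. Plates were read at 0, 8, 16, 24, 32 and 40 h after compound addition.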

[16] = qHTS RealTime-Glo MT Cell Viability Assay in HepG2 cells - 32 hour (AID 1224877); note: nearly all actives have a fitted effect of over 55% in size
Summary of the method: as §1

[17] = A CellTox Green Cytotoxicity Assay to monitor cytotoxicity in HepG2 cells - 24 hour (AID 1224878); note: nearly all actives have a fitted effect of over 45% in size
Summary of the method: as §5

[18] = A CellTox Green Cytotoxicity Assay to monitor cytotoxicity in HepG2 cells - 40 hour (AID 1224879); note: nearly all actives have a fitted effect of over 40% in size
Summary of the method: as §5

[19] = qHTS RealTime-Glo MT Cell Viability Assay in HEK293 cells - 32 hour (AID 1224868)
Summary of the method: as §4
% is set by controls: 0 for no effect and ±100 for the full control effect.

C#CC(C)(C)O
inactive: Potency [1] | outcome [2] | outcome [3] | Potency [4] | Potency [5] | activity change, positive = activation [6] -2.81% | Potency [7] | outcome [8] | Potency [9] | Potency [10] | Potency [11] | outcome [12] | max response [13] 6.71% | Potency [14] | Potency [15] | Potency [16] | Potency [17] | Potency [18]

CCOC(=O)COc1ccc(Cl)cc1Cl
inactive: outcome [2] | outcome [3] | Potency [4] | Potency [7] | Potency [19] | outcome [8] | Potency [9] | Potency [10] | Potency [11] | outcome [12] | Potency [14] | Potency [15] | Potency [16] | Potency [17]

CNC(=O)Oc1cc(C)c(N(C)C)c(C)c1
inactive: outcome [2] | outcome [3] | Potency [4] | Potency [5] | activity change, positive = activation [6] 4.59% | Potency [7] | Potency [19] | outcome [8] | Potency [9] | Potency [10] | outcome [12] | max response [13] -10.9% | Potency [14] | Potency [15] | Potency [16] | Potency [17] | Potency [18]

Cn1c(N)nc2c3cccnc3ccc21
inactive: Potency [1] | outcome [2] | Potency [4] | Potency [7] | Potency [19] | outcome [8] | Potency [9] | Potency [10] | outcome [12] | max response [13] -11% | Potency [14] | Potency [15] | Potency [16] | Potency [17] | Potency [18]

O=C(Cl)/C=C/C(=O)Cl
inactive: Potency [1] | outcome [2] | Potency [4] | Potency [5] | activity change, positive = activation [6] -12% | Potency [7] | outcome [8] | Potency [9] | Potency [10] | Potency [11] | outcome [12] | Potency [14] | Potency [15] | Potency [16] | Potency [17] | Potency [18]

N#CC(Br)(Br)C(N)=O
inactive: Potency [1] | outcome [2] | Potency [4] | Potency [7] | Potency [19] | outcome [8] | Potency [9] | Potency [10] | outcome [12] | max response [13] -10% | Potency [14] | Potency [16]

Cc1ccc2cc(C)ccc2c1
inactive: Potency [1] | Potency [4] | Potency [5] | activity change, positive = activation [6] 0.0091% | Potency [7] | outcome [8] | Potency [9] | Potency [10] | Potency [11] | outcome [12] | max response [13] 8.7% | Potency [14] | Potency [15] | Potency [16] | Potency [17] | Potency [18]

O=C(NC(O)C(Cl)(Cl)Cl)NC(O)C(Cl)(Cl)Cl (centres undefined)
inactive: Potency [1] | outcome [2] | Potency [4] | Potency [7] | Potency [19] | outcome [8] | Potency [9] | Potency [10] | Potency [11] | outcome [12] | Potency [14] | Potency [15] | Potency [16] | Potency [17] | Potency [18]

C=C(Cl)CSC(=S)N(CC)CC
inactive: outcome [3] | Potency [4] | Potency [7] | Potency [19] | outcome [8] | Potency [9] | Potency [10] | Potency [11] | outcome [12] | max response [13] -15% | Potency [14] | Potency [15] | Potency [16] | Potency [17] | Potency [18]

CC1=C2[C@H]3OC(=O)[C@@H](C)[C@@H]3CC[C@@]2(C)C=CC1=O
inactive: Potency [1] | outcome [3] | Potency [4] | Potency [5] | activity change, positive = activation [6] 5.47% [at 42.5 µM] | Potency [7] | outcome [8] | Potency [9] | Potency [10] | Potency [11] | outcome [12] | max response [13] 10.1% | Potency [14] | Potency [15] | Potency [16] | Potency [17] | Potency [18]

CC(C)(C1CCC(O)CC1)C1CCC(O)CC1 (centres undefined)
inactive: Potency [1] | outcome [3] | Potency [4] | Potency [7] | Potency [19] | outcome [8] | Potency [9] | Potency [10] | Potency [11] | outcome [12] | max response [13] -18.7% | Potency [14] | Potency [15] | Potency [16] | Potency [17]

O=C/C=C/c1ccco1
inactive: Potency [1] | outcome [2] | outcome [3] | Potency [4] | Potency [7] | outcome [8] | Potency [9] | Potency [10] | Potency [11] | outcome [12] | max response [13] 3.04% | Potency [14] | Potency [15] | Potency [16] | Potency [17]

c1cncc([C@@H]2CCCCN2)c1
inactive: Potency [1] | outcome [2] | outcome [3] | Potency [4] | Potency [7] | Potency [19] | outcome [8] | Potency [9] | Potency [10] | outcome [12] | max response [13] 9.53% | Potency [14] | Potency [15] | Potency [16] | Potency [17]

N[C@@H](Cc1ccc(Oc2cc(I)c(O)c(I)c2)c(I)c1)C(=O)O
inactive: Potency [1] | Potency [4] | Potency [7] | outcome [8] | Potency [9] | Potency [10] | Potency [11] | outcome [12] | max response [13] 5.88% | Potency [14] | Potency [15] | Potency [16] | Potency [17] | Potency [18]

From PubChem BioAssay (Tox21)
